HCV inh – qHTS Assay for Inhibitors of Hepatitis C Virus (HCV); Potency, µM (highest dose often 41.8 µM), usual class: inhibitors; actives 3.4% (n = 340,000); Huh7.5.1 HCVcc-Cre infection, luciferase reporter, 44 h; AID 651820, 2012
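Infectious HCVcc-Cre (~0.5 moi) was added to cells just after compound, with cells seeded 4 h earlier at 1,000 per well. Luciferase activity after 44 h culture reported infection; substrate was incubated 15 min at room temperature before reading.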
Vaccinia mCherry – qHTS for Stage-Specific Inhibitors of Vaccinia Orthopoxvirus: mCherry Reporter Primary qHTS; Potency, µM (top dose mostly 36.5 µM), most hits filed as inhibitors; Vaccinia virus mCherry reporter infection, fluorescence; AID 720579, 2013; actives 0.63% (n = 310,000); calls by dose curve; tested in A549 cells; also: nearly all actives have a fitted effect of over 35% in size
VACV Venus inh – qHTS for Stage-Specific Inhibitors of Vaccinia Orthopoxvirus: Venus Reporter Primary qHTS; Vaccinia virus Venus reporter expression, fluorescence; Potency, µM (doses to about 36.5 µM), actives largely listed as inhibitors; actives 0.46% (n = 330,000); AID 720580, 2013; calls by dose curve; tested in A549 cells; also: nearly all actives have a fitted effect of over 30% in size
HCMV antiviral – qHTS Assay for inhibitors of the human cytomegalovirus (HCMV) | activity change, negative = inhibition, % at 57.5 µM | HFF cells, HCMV-luciferase reporter, 72 h; active compounds read low | actives 4.5% (n = 410,000) | AID 1259415, 2018; in the data active = activity change below about -60%; inconclusive = no clear call, values can overlap the other calls; inactive = above about -39%
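After 16 h attachment at 37C, HFF cells received test compound and HCMV-luciferase (1 PFU/cell); reporter luminescence read 72 h later, data normalized against buffer-only and known inhibitor Salinomycin.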
Giardia FBPA inh-1 – qHTS Assay for Inhibitors of Fructose-1,6-bisphosphate Aldolase from Giardia Lamblia; A8B2U2; AID 2451, 2010; actives 0.71% (n = 290,000); Potency, µM (titrated, usually from 59.6 µM), actives largely listed as inhibitors; purified Giardia FBPA; also: nearly all actives have a fitted effect of over 55% in size
Target sequence (A8B2U2 whole entry, looked up): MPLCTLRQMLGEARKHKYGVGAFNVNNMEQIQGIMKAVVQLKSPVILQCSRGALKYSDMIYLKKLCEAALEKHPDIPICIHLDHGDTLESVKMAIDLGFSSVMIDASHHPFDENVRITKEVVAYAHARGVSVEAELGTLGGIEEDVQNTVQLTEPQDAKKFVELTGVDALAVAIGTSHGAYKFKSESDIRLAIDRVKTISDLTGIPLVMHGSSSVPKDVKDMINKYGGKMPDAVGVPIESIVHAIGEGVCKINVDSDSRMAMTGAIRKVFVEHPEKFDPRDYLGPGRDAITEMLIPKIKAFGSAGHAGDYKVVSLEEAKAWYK
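Giardia FBPA (40 nM reagent) was preincubated 10 min at RT with compound (up to 57.5 uM final), then substrate plus GAPDH/TPI/NAD/arsenate coupling system with diaphorase/resazurin was added; resorufin fluorescence (525/598 nm) was read after 20 min.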
FMDV inh – High Throughput Screening for Foot and Mouth Disease Virus Antivirals; FMDV antiviral cell-based qHTS; Potency, µM (titrated, usually from 57.9 µM), hits mostly inhibitors; actives 1.2% (n = 410,000); AID 1159524, 2015; calls by dose curve; tested in HEK293T cells; also: read-out not given here; nearly all actives have a fitted effect of over 45% in size
Giardia growth – qHTS Assay for Inhibitors of Fructose-1,6-bisphosphate Aldolase from Giardia Lamblia: Giardia lamblia growth inhibition; Potency, µM (series often up to 57.5 µM), actives largely listed as inhibitors; actives 5% (n = 1,500); Giardia lamblia trophozoite growth inhibition; shares compounds with Giardia FBPA inh-1;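 also: trophozoites exposed to compound for 48 h at 37 °C; nearly all actives have a fitted effect of over 70% in size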
Mammalian tox – qHTS Assay for Inhibitors of Fructose-1,6-bisphosphate Aldolase from Giardia Lamblia: Mammalian cellular toxicity; shares compounds with Giardia FBPA inh-1; mammalian cell viability counter-screen, qHTS; Potency, µM (series often up to 57.5 µM), actives largely listed as inhibitors; actives 4% (n = 1,500); AID 2786, 2010;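 also: Chinese hamster ovary cells used as mammalian cytotoxicity surrogate; viability measured as cellular ATP by luminescence; compound exposure lasted 48 h before reading; nearly all actives have a fitted effect of over 60% in size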
Giardia FBPA inh-2 – qHTS Assay for Inhibitors of Fructose-1,6-bisphosphate Aldolase from Giardia Lamblia: Primary screen confirmation. shares compounds with Giardia FBPA inh-1. purified Giardia aldolase enzyme activity, qHTS. Potency, µM (top dose mostly 57.5 µM), hits mostly inhibitors. actives 5% (n = 1,500); also: nearly all actives have a fitted effect of over 45% in size
Rabbit aldolase – qHTS Assay for Inhibitors of Fructose-1,6-bisphosphate Aldolase from Giardia Lamblia: Rabbit FBPA Selectivity; shares compounds with Giardia FBPA inh-1; Rabbit muscle FBPA enzyme inhibition, selectivity counter-screen; Potency, µM (doses to about 57.5 µM), hits mostly inhibitors; actives 4% (n = 1,500); also: nearly all actives have a fitted effect of over 60% in size
Target sequence (P00883 whole entry, looked up): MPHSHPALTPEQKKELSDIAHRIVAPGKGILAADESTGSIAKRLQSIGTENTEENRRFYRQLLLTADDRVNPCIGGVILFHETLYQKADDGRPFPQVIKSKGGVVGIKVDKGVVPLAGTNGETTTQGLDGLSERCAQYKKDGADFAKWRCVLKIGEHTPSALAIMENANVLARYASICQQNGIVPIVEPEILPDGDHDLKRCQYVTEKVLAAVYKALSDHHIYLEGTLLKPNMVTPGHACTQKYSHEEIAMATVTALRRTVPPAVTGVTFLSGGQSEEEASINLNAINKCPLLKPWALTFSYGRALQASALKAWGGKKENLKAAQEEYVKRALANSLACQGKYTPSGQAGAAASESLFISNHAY
GAPDH counter – qHTS Assay for Inhibitors of Fructose-1,6-bisphosphate Aldolase from Giardia Lamblia: Coupling assay counterscreen confirmation. GAPDH coupling enzyme counterscreen, biochemical, qHTS. shares compounds with Giardia FBPA inh-1. AID 2795, 2010. actives 6% (n = 1,500). Potency, µM (top dose mostly 57.5 µM), actives largely listed as inhibitors; also: nearly all actives have a fitted effect of over 55% in size
Each line names hits and unclear results; the compound was inactive in the other large screens (follow-up assays come after a bar, where shown); [ ] = remark or other dose. The list is not random: actives were taken first. Their share in the collection is about 7.5%. Unless noted, calls follow the shape of the dose curve; as a rule, active = well fitted curve in the direction sought with a large enough effect; inconclusive = small, poorly fitted or top-dose-only effect, or another doubt; inactive = no such curve, though single readings can be large; an effect the other way counts as inactive or inconclusive.

N#C[C@H](c1ccccc1)C1CCN(C(=O)c2ccco2)CC1	none (no result: HCV inh, Vaccinia mCherry, VACV Venus inh, Giardia FBPA inh-1, FMDV inh)
O=c1ccc2c(-c3ccccc3)c3ccc(O)cc3oc-2c1	Giardia FBPA inh-1 14µM | Giardia growth inconclusive | Mammalian tox inactive | Giardia FBPA inh-2 inactive | Rabbit aldolase inactive | GAPDH counter inactive
CCC(C)c1ccc(NC(=O)CN(C)CC(=O)Nc2cccc(OC)c2)cc1 (centres undefined)	Giardia FBPA inh-1 16µM | Giardia growth inconclusive | Mammalian tox inactive | Giardia FBPA inh-2 inactive | Rabbit aldolase inactive | GAPDH counter inactive
Cc1ccccc1C(=O)Nc1nnc(-c2ccc(F)cc2)o1	Vaccinia mCherry inconclusive
COC(=O)/C=C/[C@@H]1CCCN1c1ccc(OC)cc1	none (no result: HCV inh, Vaccinia mCherry, VACV Venus inh, Giardia FBPA inh-1, FMDV inh)
CCCC[C@H]1C2=C3[C@@H](CC(C(=O)OC)=C[C@@H](C(=O)OC)[C@H]3C(C)(C)C2=O)n2c(=O)n(-c3ccccc3)c(=O)n21	none
CCOC(=O)c1cccc(NC(=O)C2CCN(S(=O)(=O)c3c(C)noc3/C=C/c3ccc(C)cc3)CC2)c1	Vaccinia mCherry inconclusive, FMDV inh inconclusive (no result: HCV inh, Giardia FBPA inh-1)
Cc1ccc(OCCOC(=O)c2cc(S(=O)(=O)N3CCCCC3)ccc2N2CCOCC2)cc1	HCV inh inconclusive, FMDV inh inconclusive (no result: Giardia FBPA inh-1)
Cc1ccc(NC(=O)c2c(NC(=O)c3ccccc3)sc3c2CCC3)cc1	none (no result: HCV inh, Giardia FBPA inh-1)
CCCCOc1c(Br)cc(CNCCCN2CCOCC2)cc1OC	HCV inh 4µM, Vaccinia mCherry inconclusive, Giardia FBPA inh-1 20µM | Giardia growth inconclusive | Mammalian tox inactive | Giardia FBPA inh-2 inactive | Rabbit aldolase inactive | GAPDH counter inactive
Cc1ccc(N/N=C/c2ccncc2)cc1	HCV inh inconclusive (no result: Vaccinia mCherry, VACV Venus inh)
C[C@@H]1/C=C\CC(=O)OC[C@H]2O[C@@H](C=C[C@@H]2O)[C@H](C)/C=C\CC(=O)OC1	none (no result: HCV inh, Vaccinia mCherry, VACV Venus inh, HCMV antiviral, FMDV inh)
CC1OC(OC2CCC3(C)C(CCC4C3CC(O)C3(C)C(C5=CC(=O)OC5)CCC43O)C2)CC(O)C1OC1CC(O)C(OC2CC(O)C(OC3OC(CO)C(O)C(O)C3O)C(C)O2)C(C)O1 (centres undefined)	none (no result: HCV inh, Vaccinia mCherry, VACV Venus inh, HCMV antiviral, FMDV inh)
S=C1NCCOCCNC(=S)NCCOCCOCCOCCN1	Giardia FBPA inh-1 4.5µM | Giardia growth inactive | Mammalian tox inactive | Giardia FBPA inh-2 inactive | Rabbit aldolase inactive | GAPDH counter inactive
O=C(c1ccc2c(=O)n(C3CCCC3)c(=S)[nH]c2c1)N1CCCCCC1	HCV inh inconclusive, HCMV antiviral inconclusive, Giardia FBPA inh-1 17.7µM, FMDV inh inconclusive | Giardia growth inactive[10.4 µM] | Mammalian tox inactive | Giardia FBPA inh-2 inactive | Rabbit aldolase inactive | GAPDH counter inactive
COC(=O)c1sc(NC(=S)NC(=O)c2cc(OC)c(OC)c(OC)c2)nc1C	Giardia FBPA inh-1 3.2µM (no result: Vaccinia mCherry, VACV Venus inh) | Giardia growth inactive[10.4 µM] | Mammalian tox inactive | Giardia FBPA inh-2 inactive | Rabbit aldolase inactive | GAPDH counter inactive
Cc1cnc(-n2ncc(C(=O)NCCc3ccccn3)c2C)nc1-c1ccc(F)cc1	none (no result: HCV inh, HCMV antiviral, Giardia FBPA inh-1)
O=C1CC(C(=O)O)(c2ccccc2)c2cccc(F)c21 (centres undefined)	none
Cc1cc(NCc2ccccn2)n2c(nc3ccccc32)c1C#N	none (no result: Vaccinia mCherry, VACV Venus inh)
O=C(Nc1nccc(-c2cccs2)n1)c1ccccc1Cl	Giardia FBPA inh-1 7.9µM | Giardia growth inactive | Mammalian tox inactive | Giardia FBPA inh-2 25µM | Rabbit aldolase 25µM | GAPDH counter 16µM
Cc1ccc(-n2ncc3c(NCCCN4CCOCC4)ncnc32)cc1C	HCMV antiviral inconclusive (no result: HCV inh, Giardia FBPA inh-1)
Cc1[nH]c2ccccc2c1/C=N/Nc1nncn1N	Vaccinia mCherry inconclusive, VACV Venus inh inconclusive, HCMV antiviral -64, Giardia FBPA inh-1 13µM | Giardia growth inactive | Mammalian tox inactive | Giardia FBPA inh-2 inconclusive | Rabbit aldolase inconclusive | GAPDH counter inactive
Cc1cccc(N(C(=O)CNC(=O)c2ccco2)C(C(=O)NC2CCCC2)c2ccncc2)c1 (centres undefined)	none
Cc1ccc(S(=O)(=O)N2CCN(C3CC4CCC3C4)CC2)cc1 (centres undefined)	Giardia FBPA inh-1 14µM | Giardia growth inactive | Mammalian tox inactive | Giardia FBPA inh-2 inactive | Rabbit aldolase inactive | GAPDH counter inactive
CCCCOc1ccc(N(CC(=O)NCC2CCCO2)C(=O)CCC(=O)Nc2nccs2)cc1 (centres undefined)	none
NC(=S)N=Nc1ccc(NN=C(N)N)cc1	Giardia FBPA inh-1 10µM | Giardia growth inactive | Mammalian tox inactive | Giardia FBPA inh-2 inconclusive | Rabbit aldolase inconclusive | GAPDH counter inconclusive
Cc1ccc(/C=C2\SC(=S)N(NS(=O)(=O)c3ccc(C)cc3)C2=O)cc1	Giardia FBPA inh-1 25µM (no result: Vaccinia mCherry, VACV Venus inh) | Giardia growth inactive | Mammalian tox inactive | Giardia FBPA inh-2 inactive | Rabbit aldolase inactive | GAPDH counter inactive
CC(Oc1ccccc1)C(=O)N1CCN=C1SCc1ccccc1 (centres undefined)	none
COc1cccc(C(=O)N2CCN(Cc3ccccn3)CC2)c1	Giardia FBPA inh-1 25µM (no result: Vaccinia mCherry, VACV Venus inh) | Giardia growth inactive | Mammalian tox inactive | Giardia FBPA inh-2 inactive | Rabbit aldolase inactive | GAPDH counter inactive
Cc1cccc(Cn2c(=O)n(CC3CCC(C(=O)NC(C)C)CC3)c(=O)c3sccc32)c1 (centres undefined)	none (no result: HCV inh, Giardia FBPA inh-1)
S=c1nc[nH]c2nc[nH]c12	Giardia FBPA inh-1 7.9µM, FMDV inh inconclusive | Giardia growth inactive | Mammalian tox 7.9µM | Giardia FBPA inh-2 inconclusive | Rabbit aldolase inactive | GAPDH counter inactive

Compound activity deposited in PubChem by National Center for Advancing Translational Sciences (NCATS).
